This passage reports Potency and outcome results from PubChem BioAssay (NCATS).

Records with an inconclusive call do not appear. Entries that show only a call come without a potency. The source made the active and inactive calls. The call rests on the fitted dose curve.
Potency means the concentration at half of the fitted maximal effect.

The nature of this assay: Cytotoxicity counterscreen for inhibitors of SARS-CoV-2 cell entry (AID 1645845). Further: nearly all actives have a fitted effect of over 50% in size. As to conditions: cell viability (SARS-CoV-2 entry assay cells); series mostly up to 57.1 µM. Summed up: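 After a 15 min room-temperature ATPLite 1step step, luminescence reflected ATP remaining in HEK293-ACE2 cells exposed to compound for 1 h plus 48 h at 37 C, with percent activity set by cell and no-cell controls.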
(Counterscreens check selectivity or assay interference.)
For the molecule `CCOC(=O)c1ccc(N)cc1`, the Potency entry was “inactive”.
Still for that read-out and setting: the result for `Cc1ccc(C(=O)c2ccc(CC(=O)O)n2C)cc1` reads “inactive”.
Still for that read-out and setting: the entry for `CC(=O)OCC(=O)[C@@]1(OC(C)=O)[C@@H](C)C[C@H]2[C@@H]3C[C@H](F)C4=CC(=O)C=C[C@]4(C)[C@@]3(F)[C@@H](O)C[C@@]21C` is “inactive”; for `C[C@H]1C[C@@H]2[C@H]([C@@H](O)C[C@@]3(C)[C@H]2CC[C@]3(O)C(=O)CO)[C@@]2(C)C=CC(=O)C=C12` it is “inactive”.
On the same count and under the same terms, the result for `Cc1cccn2c(=O)c(-c3nnn[nH]3)cnc12` reads “inactive”; that for `OCCOCCN1CCN(C2=Nc3ccccc3Sc3ccccc32)CC1`, “inactive”.
As for `CO/N=C(\C(=O)N[C@@H]1C(=O)N2C(C(=O)O)=C(C[N+]3(C)CCCC3)CS[C@H]12)c1csc(N)n1`, the Potency result was “inactive”.
Still for that read-out and setting: the entry for `CN(C)C(=O)COC(=O)Cc1ccc(OC(=O)c2ccc(N=C(N)N)cc2)cc1` is “inactive”.
Same read-out and setting: the entry for `CO[C@@]1(NC(=O)C(C(=O)O)c2ccc(O)cc2)C(=O)N2C(C(=O)O)=C(CSc3nnnn3C)CO[C@@H]21` (stereo partly drawn) is “inactive”; for `CC1CCc2c(N3CCC(O)CC3)c(F)cc3c(=O)c(C(=O)O)cn1c23` (stereo not drawn) it is “inactive”.
In the case of `COc1ccc(NS(=O)(=O)c2ccc(N)cc2)nn1`, the Potency entry was “inactive”.
The same measure, in the same setting: the result for `CC(=O)Nc1c(I)cc(I)c(C(=O)O)c1I` reads “inactive”.
The same measure, in the same setting: the result for `Cc1ccc(C(=O)C(C)CN2CCCCC2)cc1` (stereo not drawn) reads “inactive”.
Take `O=P(O)(O)C(Sc1ccc(Cl)cc1)P(=O)(O)O`: the outcome is “inactive [at 0.702 µM]”.
On to `CCCCCCCCCCCCCCCCO`, for which the Potency entry was “inactive”.
The same measure, in the same setting: the entry for `Nc1c(I)cc(I)c(C(=O)N(CCC(=O)O)c2ccccc2)c1I` is “inactive”.
As for `CC(=O)Nc1ccc(S(=O)(=O)Nc2cc(C)on2)cc1`, the Potency result was “inactive”.
Same read-out and setting: the result for `OC[C@H]1O[C@@H](n2cnc3c2NC=NC[C@H]3O)C[C@@H]1O` reads “inactive”.
Still for that read-out and setting: the result for `CO[C@@]1(NC(=O)C2SC(=C(C(N)=O)C(=O)O)S2)C(=O)N2C(C(=O)O)=C(CSc3nnnn3C)CS[C@@H]21` (stereo partly drawn) reads “inactive”.
Still for that read-out and setting: the entry for `COc1ccc(C2C(=O)c3ccccc3C2=O)cc1` is “inactive”.
For `CC(C)Cc1ccc(CC(=O)O)cc1`, the Potency entry was “inactive”.
Still for that read-out and setting: the entry for `C[C@@H]1[C@H](O)[C@@H](C)/C=C/C=C\C=C\C=C\C=C\C=C\C=C\[C@H](O[C@@H]2O[C@H](C)[C@@H](O)[C@H](N)[C@@H]2O)C[C@@H]2O[C@](O)(C[C@@H](O)C[C@@H](O)[C@H](O)CC[C@@H](O)C[C@@H](O)CC(=O)O[C@H]1C)C[C@H](O)[C@H]2C(=O)O` (stereo in doubt) is “inactive”.
Same read-out and setting: the result for `CC(C)c1ccc2oc3nc(N)c(C(=O)O)cc3c(=O)c2c1` reads 10 µM (active); that for `Nc1ccc(S(=O)(=O)NC(=O)c2ccccc2)cc1`, “inactive”; that for `N#C[C@H]1C[C@H]2C[C@@H]2N1C(=O)[C@@H](N)C12CC3CC(CC(O)(C3)C1)C2`, “inactive”.
On the same count and under the same terms, the entry for `O=S(=O)(O)c1ccc2nc(-c3ccccc3)[nH]c2c1` is “inactive”; for `c1ccc(-c2nc[nH]c2-c2ccccc2)cc1` it is “inactive”.
As for `O=C(OCC1(COC(=O)c2cccnc2)CCCC(COC(=O)c2cccnc2)(COC(=O)c2cccnc2)C1O)c1cccnc1`, the Potency entry is “inactive”.
`CC[C@H](C)[C@H](N)C(=O)O`: the Potency result was “inactive”.
Turning to `Cc1ccc(C(C)C)cc2c(C)ccc1-2`, the Potency result was “inactive”.
Same read-out and setting: the entry for `COc1cc(C)nc(-n2nc(C)cc2OC)n1` is “inactive”; for `COc1ccc2c(c1)c(CC(=O)OC/C=C(\C)CC/C=C(\C)CCC=C(C)C)c(C)n2C(=O)c1ccc(Cl)cc1` it is “inactive”.
Consider `NS(=O)(=O)c1cc(Cl)c(Cl)c(S(N)(=O)=O)c1`, for which the Potency result was “inactive”.
On the same count and under the same terms, the entry for `C=CCN1CCc2nc(N)sc2CC1` is “inactive”; for `CCCCC(CC)COC(=O)c1ccccc1O` (stereo not drawn) it is “inactive”.
For the molecule `Cc1cc(O)cc2c1O[C@](C)(CCC[C@H](C)CCC[C@H](C)CCCC(C)C)CC2`, the Potency result is “inactive”.
Same read-out and setting: the result for `O=P(O)(O)C(O)(Cn1ccnc1)P(=O)(O)O` reads “inactive”; that for `c1ccc2c(c1)CCCC2C1=NCCN1` (stereo not drawn), “inactive”.
